Among the data in PubChem BioAssay AID977607 (Broad Institute, 2014) are max activation values, retold here.

Among all 1,500 compounds or so, about 460 (31%) were called active. Roughly 1% stayed inconclusive and do not appear here. The list is a sample of the results. Potency and affinity values are given separately. Values without a mark were called inactive.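 How the source made its calls: active means curve reaches 40% activation over neutral controls at an AC40 no higher than the top valid tested concentration; inconclusive means no clear call, values can overlap the other calls; inactive means signal moving opposite to the expected increase, and the rest.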

This assay in a line: activators of glucose-dependent insulin secretion, dose response, cell-based, INS-1E, Gaussia luciferase, luminescence, cherry-pick, set 2 (AID 977607).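 Further: 0% = median of the plate neutral control wells.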 The following applies: INS-1E GLuc insulin secretion reporter, 2-3 h, stronger effect = higher value; at 35 µM, 100% = signal doubled over neutral wells unless noted.
On to `O=C(N/N=C/c1ccc2c(c1)OCO2)c1ccc(Cl)cc1Cl`, for which the max activation was -37.2%.

For the molecule `CCC(=O)Nc1sc(Cc2ccc3c(c2)OCO3)c(C)c1C(N)=O`, the max activation is -24.2% [at 0.0016 µM, 100% = signal doubled over neutral wells].

Regarding `O=C(Nc1ccc(F)cc1)c1cccnc1Oc1ccccc1`, the max activation was 21.8%.

As to `CC(C)CCN1CC(O)=C(c2nc(-c3ccc(Cl)cc3)cs2)C1=N`, the max activation is -11.3% [at 0.005 µM, 100% = signal doubled over neutral wells].

As to `CCCn1c(C)cc(C)c(C#N)c1=O`, the max activation is -11.7% [at 1.2 µM, 100% = signal doubled over neutral wells].

For the molecule `O=C(O)CC(CC(=O)Nc1ccc(C(=O)O)cc1)c1ccccc1` (centres undefined), the max activation was 11.8% [at 3.8 µM, 100% = signal doubled over neutral wells].

With `CCNc1nc(Oc2ccc(C#N)cc2)cc(C(F)(F)F)n1`, the max activation was -19% [at 0.135 µM, 100% = signal doubled over neutral wells].

As for `O=S(=O)(NCc1ccccc1)c1ccc(-n2cccn2)cc1`, the max activation was 32% [at 0.135 µM, 100% = signal doubled over neutral wells].

With `Cc1ccc2c(c1)N(C(C)C(=O)NCc1cccs1)C(=O)CO2` (centres undefined), the max activation was 15.9% [at 0.42 µM, 100% = signal doubled over neutral wells].

Take `CN1CCCC1CCNC1C2CC3CC(C2)CC1C3` (centres undefined): the max activation was -20.8% [at 0.135 µM, 100% = signal doubled over neutral wells].

With `Cc1ccc(-n2nc3c(c2NC(=O)C2CC2)CS(=O)(=O)C3)cc1`, the max activation is -19.6% [at 0.005 µM, 100% = signal doubled over neutral wells].

Regarding `CC(C)CN(C(=O)C1CCCCC1)C1CCS(=O)(=O)C1` (centres undefined), the max activation is -14.6% [at 3.8 µM, 100% = signal doubled over neutral wells].

For `CC1CCC(NC(=O)C2COc3ccccc3O2)CC1` (centres undefined), the max activation was -17.3% [at 0.135 µM, 100% = signal doubled over neutral wells].

For the molecule `O=C(O)C1Cc2c([nH]c3ccccc23)C(c2ccc3c(c2)OCO3)N1` (centres undefined), the max activation is 27.5% [at 0.015 µM, 100% = signal doubled over neutral wells].

Regarding `CC(=O)N1CCN(c2nc(-c3cccs3)nc3ccccc23)CC1`, the max activation is 40.4% [at 11 µM, 100% = signal doubled over neutral wells].

As to `Cc1nn(-c2ccccc2)c2nc(C(F)F)cc(C(F)F)c12`, the max activation is 13.6%.

Consider `COc1ccc(-c2cnc(N)nc2-c2ccc(OC)cc2)cc1`, for which the max activation is 20.9% [at 11 µM, 100% = signal doubled over neutral wells].

As for `Cc1cccn2cc(CCNS(=O)(=O)c3cccs3)nc12`, the max activation is -22.2% [at 0.42 µM, 100% = signal doubled over neutral wells].

With `Cc1cc(OCC(O)CNC(C)c2ccccc2)ccc1C(C)C` (centres undefined), the max activation was 327%.

In the case of `COc1ccccc1C(C)NS(=O)(=O)c1ccc(Cl)nc1` (centres undefined), the max activation is 15.6% [at 3.8 µM, 100% = signal doubled over neutral wells].

Turning to `Cc1cn(CC(C)C)c(=O)n(-c2ccccc2)c1=O`, the max activation is 12.2%.

Take `Cc1cccc2nc(-c3ccco3)c(Nc3ccccc3)n12`: the max activation is -25.5%.

For `O=c1c(C(c2ccccc2)c2c(O)sc3ccccc3c2=O)c(O)sc2ccccc12`, the max activation was 19.2%.

With `COc1ccc(-c2[nH]c3ccccc3c2SCCN)cc1`, the max activation is -28.1%.

As for `COc1ccc(N2CC(C(=O)N3CCc4ccccc43)CC2=O)cc1` (centres undefined), the max activation was -12.5% [at 0.0016 µM, 100% = signal doubled over neutral wells].

`CCCCc1[nH]c(=O)c(C#N)c2c1CCCC2`: the max activation is 16.7%.

Turning to `Cc1c(OCC(=O)NCc2ccccn2)ccc2c3c(c(=O)oc12)CCCC3`, the max activation is 27.3%.

In the case of `NNc1nc(-c2ccccc2)c2ccccc2n1`, the max activation is -19.6% [at 0.046 µM, 100% = signal doubled over neutral wells].

As for `CCn1c(=O)[nH]c(=O)c2c(N)c(C(=O)c3cc(F)ccc3F)sc21`, the max activation was 27.3%.

Consider `COC(=O)N1CCCCC1c1cc(C(=O)NCc2ccc(Cl)c(Cl)c2)no1` (centres undefined), for which the max activation is -38.9%.

With `CC(C)COc1ccc(Br)cc1CNC(C)(C)C`, the max activation was -18.4% [at 11 µM, 100% = signal doubled over neutral wells].

Regarding `COCCN1Cc2cccc(C(=O)NCc3ccccc3OC)c2C1=O`, the max activation was -20% [at 0.0016 µM, 100% = signal doubled over neutral wells].

On to `CSc1ccc(/C=N/N(C)S(=O)(=O)c2ccc(C)cc2)cc1`, for which the max activation was -22.1%.

Consider `Cc1ccc(S(=O)(=O)/N=C2\CN(C)C(=O)N2C)cc1`, for which the max activation is -21.8% [at 3.8 µM, 100% = signal doubled over neutral wells].

In the case of `CCCc1nc(-c2cc3cc(C)ccc3[nH]c2=O)no1`, the max activation was -13.2% [at 1.2 µM, 100% = signal doubled over neutral wells].

As for `CCOC(=O)c1c(N)c(C#N)c2n1CCCC2`, the max activation is -17% [at 0.0016 µM, 100% = signal doubled over neutral wells].

Turning to `O=C(O)c1c(NC(=O)N2CCOCC2)sc2c1CCCC2`, the max activation was -10.1% [at 0.0016 µM, 100% = signal doubled over neutral wells].

Regarding `CCOc1ccc(C(=O)NCC(=O)OCCN2C(=O)c3ccccc3C2=O)cc1OCC`, the max activation is -25.4% [at 0.135 µM, 100% = signal doubled over neutral wells].

On to `O=S(=O)(NCC1CCCO1)c1ccc(Cl)nc1` (centres undefined), for which the max activation was -19.6% [at 3.8 µM, 100% = signal doubled over neutral wells].
